Screening data as filed in PubChem.
Shiga toxin inh = inhibitors of Shiga toxin in Vero cells; hit rate 9.2% among 290,000; AID 2315; inhibition, % at 38.7 µM; Vero cells, Shiga toxin protein synthesis inhibition reporter; in the data active means inhibition mostly above about 28%, no sharp cut-off; inactive means mostly below about 43%; further: 0% is about no effect
Marburg entry inh = inhibitors of Marburg virus binding or cell entry; AID 540276; Potency, µM (titrated, usually from 37.8 µM), without a hit: at the highest dose activity change, negative = inhibition, hits mostly inhibitors; hit rate 1.8% among 300,000; Marburg virus pseudotyped entry inhibition, cell reporter; calls by dose curve; tested in HEK293 cells; further: potency means the concentration at half of the fitted maximal effect; on the % scale 0 is the no-effect control and ±100 the full control effect
Lassa entry inh = Lassa virus entry inhibition | hit rate 1.2% among 300,000 | AID 540256 | Lassa virus pseudotype entry inhibition, cell reporter | Potency, µM (doses to about 37.9 µM), for inactives: top-dose activity change, negative = inhibition, hits mostly inhibitors; calls by dose curve; tested in HEK293 cells; further: potency means the concentration at half of the fitted maximal effect; on the % scale 0 is the no-effect control and ±100 the full control effect; nearly all actives have a fitted effect of over 50% in size
Pf growth 96h = P. falciparum growth inhibition at 96 hours. Potency, µM (series often up to 28.7 µM), for the others: at the top dose activity change, negative = inhibition, most hits filed as inhibitors. P. falciparum luciferase reporter growth, 96 h. AID 504834. hit rate 6.9% among 320,000; further: potency means the concentration at half of the fitted maximal effect; on the % scale 0 is the no-effect control and ±100 the full control effect
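Two parasite generations (96 h, 37 C, 5% CO2) of compound exposure in infected erythrocytes (0.05% parasitemia, 2% hematocrit). Luciferase-reporter P. falciparum; decreased luminescence indicates inhibited growth, aimed at apicoplast-acting delayed death.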
CHX counter = counter-screen for Shiga toxin inhibitors: cycloheximide protein synthesis inhibition; cell reporter, cycloheximide protein synthesis inhibition counterscreen; max response, %; hit rate 12% among 300,000; in the data active means max response mostly above about 13%, no sharp cut-off; inactive means mostly below about 14%; further: read at 38.3 µM for the half of the compounds with a filed dose; 0% is about no effect
Pf growth 48h = inhibits P. falciparum growth in the first generation, 48 h; P. falciparum luciferase growth in erythrocytes, 48 h; Potency, µM (top dose mostly 28.7 µM), without a hit: at the top dose activity change, negative = inhibition, most hits filed as inhibitors; hit rate 5.9% among 310,000; AID 504832; further: potency means the concentration at half of the fitted maximal effect; on the % scale 0 is the no-effect control and ±100 the full control effect
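Luciferase-expressing parasites in RBCs, 2% Hct / 0.1% parasitemia final; RPMI 1640 + 0.5% Albumax; 37 C, 5% CO2, one generation; luminescence read-out, lower signal = inhibition.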
Starred values were filed as active, the others as inactive; i = inactive; ? = inconclusive; nt = not tested or not shown; [ ] = dose if it differs, or a comment. This is a sample that favours compounds with a hit; in the whole collection about 19% have one here. Unless noted, the call rests on the fitted dose curve; in most records, active means well fitted inhibition curve with a large enough effect; inconclusive means small, poorly fitted or top-dose-only effect, or another doubt; inactive means no such curve, though single readings can be large or run the other way.

SMILES	Shiga toxin inh	Marburg entry inh	Lassa entry inh	Pf growth 96h	CHX counter	Pf growth 48h
CCc1ccc(OCC(=O)O/N=C(\N)c2ccccn2)cc1	84.8*	2.1%	nt	176.5%	54.3*	161.1%
CC(Oc1ccccc1)C(=O)Nc1ccc(S(=O)(=O)N2CCOCC2)cc1 (stereo unspecified)	14.3	-0.4%	17.6%	-1.4%[5.75 µM]	-0.9	-12.3%
O=C(O)C1C2C=CC(C2)C1C(=O)NCCc1cccc(Cl)c1 (stereo unspecified)	1.7	6.3%	7.3%	71.5%	1.9	4.4%
Cc1nc(N2CCCC2)ncc1C(=O)NCc1ccc(Cl)cc1	nt	nt	11.2%[46.1 µM]	nt	nt	nt
O=C(O)c1cccc(NC(=S)N/N=C/c2ccccc2OCc2ccc(Br)cc2)c1	69.0	?	-9.4%[46.1 µM]	?	15.9*	10.6%
Fc1ccc(-c2csc(NC(=S)Nc3ccccc3)n2)cc1	-7.4	nt	nt	?	-0.9	4.9%[0.00184 µM]
COc1ccc2oc(-c3ccccc3)c(C(N)=O)c2c1	33.8	1.9%	0.8%	29.0%	27.6*	29.9%
CC(=O)c1cccc(NC(=O)CCC2CCCC2)c1	i	18.4%	?	0.3%	25.4*	56.3%
Cc1ccc(C(=O)N/N=C\C=C\c2ccccc2[N+](=O)[O-])cn1	2.5	nt	nt	13.2%	5.9	-2.1%
CCOC(=O)c1ccc2nc(NC(=O)c3ccco3)sc2c1	35.0*	?	?	130.0%	27.0*	74.0%
O=C(CN1C(=O)N/C(=C\c2ccccc2OCc2ccc(C(=O)O)cc2)C1=O)Nc1ccc(F)cc1	-6.1	1.0%[46.1 µM]	23.3%[46.1 µM]	5.22µM*	-0.5	8.3%
CCOc1ccc(/C=N\NC(=O)CC(=O)NCCc2ccccc2)cc1	-5.3	nt	nt	?	-1.4	17.3%
COC(=O)c1ccc(NC(=O)c2ccc(NS(=O)(=O)c3cccc4cccnc34)cc2)cc1	2.3	?	-2.3%[46.1 µM]	23.4%	-4.7	3.2%
CCOC(=O)c1c(C)[nH]c(C(=O)CN2C(=O)NC3(CCCC3)C2=O)c1C	52.1*	22.8%[46.1 µM]	-7.3%[46.1 µM]	54.7%	28.7*	26.6%
Cc1ccc(-n2nnnc2-c2nc3ccccc3s2)cc1	50.9*	6.6%	0.1%	?	15.5*	-18.1%
COc1cc(/C=N/NC(=O)c2cccc(NC(=O)c3ccccc3C)c2)ccc1O	-8.5	-26.0%[46.1 µM]	-3.5%[46.1 µM]	?	-1.9	-9.5%
Nc1cc(C(=O)OCC(=O)N2CCCC2)ccc1Cl	50.0*	1.3%	2.9%	nt	30.5*	66.7%
Cc1cc(C(=O)O)c(C)n1-c1ccccc1	-10.8	14.1%	12.2%	-7.8%	-4.7	nt
O=C1CC(C(=O)N2CCN(Cc3ccccc3)CC2)CN1Cc1ccccc1 (stereo unspecified)	nt	1.0%	-16.0%	6.8%	nt	?
COC(CNC(=O)c1ccc2c(=O)n(Cc3ccc(Cl)cc3)c(=S)[nH]c2c1)OC	-2.3	nt	nt	?	-2.7	-8.8%
COc1cc(/C=N/NC(=O)c2cccc(NC(=O)c3ccccc3)c2)ccc1O	33.1*	5.8%[46.1 µM]	20.3%	13.1%	13.1	-10.2%
CCc1nonc1NC(=O)c1oc2cc(Br)ccc2c1C	18.8	3.3%[46.1 µM]	7.0%[46.1 µM]	?	15.4*	9.28µM*
CCC(C)[C@H](NC(=O)N1CC(=O)Nc2ccccc21)C(=O)NC(C)CCc1ccccc1 (stereo partly specified)	4.6	?	?	?	4.1	?
COc1ccc(OCc2cc(C(=O)N3C[C@H]4CC[C@H]3C4)no2)c(Cl)c1	88.4*	2.1%[46.1 µM]	-21.0%	3.9%	36.0*	43.1%
O=C1NC2(CCCCC2)N=C1c1ccc(Br)cc1	-3.9	2.7%	9.7%	nt	15.0*	8.2%
SMILES	Shiga toxin inh	Marburg entry inh	Lassa entry inh	Pf growth 96h	CHX counter	Pf growth 48h
CC(=O)Nc1cccc(C(=O)OC(C)C(=O)Nc2ccc(S(=O)(=O)N3CCCC3)cc2)c1 (stereo unspecified)	nt	nt	nt	-25.5%	nt	-4.2%
O=[N+]([O-])c1cc([N+](=O)[O-])c(Oc2ccc(Cl)c3cccnc23)cc1NN1CCCCC1	0.9	nt	nt	1.47µM*	-1.8	?
CCN1CCN(S(=O)(=O)c2ccc(C(=O)Nc3ccccc3)cc2)CC1	1.4	1.5%	?	72.8%	-1.3	-4.8%
CCOC(=O)NC(O)C(=O)c1cccs1 (stereo unspecified)	18.2	-9.3%	-0.4%	5.22µM*	-3.9	8.0%
CCCCN1C(=O)C(O)(CC(=O)c2ccccc2OC)c2ccccc21 (stereo unspecified)	-11.6	11.8%	-0.4%	-17.6%	-4.5	11.5%
Cc1ccc(-n2nc(C(=O)N3CCN(c4cc(Cl)ccc4C)CC3)c(=O)n(C)c2=O)cc1	nt	nt	-20.9%[46.1 µM]	nt	nt	nt
Cc1cc(NC(=O)Nc2ccc(F)c(Cl)c2)no1	28.8*	-16.5%	-1.0%	nt	28.4*	?
Cc1nn(C)c(C)c1C(C)NC(=O)c1cc(COc2cncc(Cl)c2)on1 (stereo unspecified)	-11.2	nt	nt	-1.0%	15.2	?
Cc1ccnc(NC(c2cccc(O)c2)c2ccc3ccc(C)nc3c2O)c1 (stereo unspecified)	nt	2.9%[46.1 µM]	-8.6%[46.1 µM]	nt	nt	nt
C/C(=N\NC(=O)c1cccs1)c1ccc(C(=O)O)s1	82.5*	nt	nt	39.4%	64.0*	96.5%
CCOc1ccc(S(=O)(=O)n2cc(-c3ccccc3)c(N)n2)cc1	21.0	6.3%	-11.8%	?	-2.2	?
COc1cccc2cc(-c3nc(-c4cccs4)no3)c(=O)oc12	nt	?	16.6%[46.1 µM]	nt	nt	nt
CN(C)C(=O)COC(=O)Cc1ccc(OC(=O)c2ccc(N=C(N)N)cc2)cc1	nt	nt	nt	?	nt	-20.7%
FC(F)(F)c1ccc(NCCc2ccccc2)nc1	19.3	?	-13.2%[46.1 µM]	-25.5%	14.5*	25.8%
CN1CCN(S(=O)(=O)c2cccs2)CC1	-5.4	-7.0%[46.1 µM]	2.3%	-12.1%	-2.6	6.4%
O=C(/C=C\Nc1ccc(Br)cc1)c1cccnc1	75.6*	?	?	304.6%	56.9*	285.4%
CCN1CCN(c2ccc(NC(=O)c3ccc(Br)o3)cc2)CC1	111.0*	nt	nt	44.0%	42.8*	57.8%
O=C(Nc1ccc(S(=O)(=O)N2CCCCC2)cc1)C1CC1	-4.8	?	-15.7%	12.2%	-4.7	-4.5%
O=C1c2ccccc2C(=O)c2c(NCCCN(CCO)CCO)cccc21	69.3	?	6.3%	44.9%	20.2	?
CNc1nnc(-c2cc3ccccc3oc2=O)s1	83.2*	?	?	-1.3%	37.8*	44.7%
CCOC(=O)C1(CCCc2ccccc2)CCN(C(=O)C(C)n2cncn2)CC1 (stereo unspecified)	9.8	?	?	-1.6%	2.3	?
COc1cc(CCC(=O)Nc2cccc(C(F)(F)F)c2)cc(OC)c1OC	-3.4	?	8.5%	-9.3%	-1.8	15.7%
O=C1NC(=Nc2cccc(O)c2)S/C1=C\c1cccnc1	9.7	?	?	6.57µM*	1.0	?
